Screening results from PubChem BioAssay.
BAP1 inh = inhibitors of human BAP1 deubiquitinase | Q92560 | recombinant BAP1, Ub-AMC hydrolysis fluorescence kinetic; stronger effect = lower value | calls only at 20 µM | 0.48% of 72,000 active | AID 436;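 active = activity remaining at or below 50% of control, provided the compound also passes the data quality filters; inactive = the rest, including low values that fail the filters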
D1 allo mod = allosteric modulators of human D1 dopamine receptor. P21728. HEK293 D1, CRE-luciferase, dopamine EC30 potentiation; actives deviate in either direction. B-score at 10 µM. 5.9% of 58,000 active. AID 641;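 active = luminescence count or its row- and column-corrected plate score outside the 99.7% band of the plate's sample wells, on either side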
hDAT+cocaine = modulates human dopamine transporter uptake under cocaine; Q01959; LLC-PK1 hDAT cells, [14C]-dopamine uptake with cocaine IC80; actives deviate in either direction; B-score at 10 µM; 1.3% of 110,000 active; AID 449768;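 active = Z score or B-score, a plate-position-corrected score, falls beyond the plate's 99.7% confidence bounds, in either direction; inactive = both scores lie inside the 99.7% bounds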
Target sequence (Q01959 whole entry, looked up): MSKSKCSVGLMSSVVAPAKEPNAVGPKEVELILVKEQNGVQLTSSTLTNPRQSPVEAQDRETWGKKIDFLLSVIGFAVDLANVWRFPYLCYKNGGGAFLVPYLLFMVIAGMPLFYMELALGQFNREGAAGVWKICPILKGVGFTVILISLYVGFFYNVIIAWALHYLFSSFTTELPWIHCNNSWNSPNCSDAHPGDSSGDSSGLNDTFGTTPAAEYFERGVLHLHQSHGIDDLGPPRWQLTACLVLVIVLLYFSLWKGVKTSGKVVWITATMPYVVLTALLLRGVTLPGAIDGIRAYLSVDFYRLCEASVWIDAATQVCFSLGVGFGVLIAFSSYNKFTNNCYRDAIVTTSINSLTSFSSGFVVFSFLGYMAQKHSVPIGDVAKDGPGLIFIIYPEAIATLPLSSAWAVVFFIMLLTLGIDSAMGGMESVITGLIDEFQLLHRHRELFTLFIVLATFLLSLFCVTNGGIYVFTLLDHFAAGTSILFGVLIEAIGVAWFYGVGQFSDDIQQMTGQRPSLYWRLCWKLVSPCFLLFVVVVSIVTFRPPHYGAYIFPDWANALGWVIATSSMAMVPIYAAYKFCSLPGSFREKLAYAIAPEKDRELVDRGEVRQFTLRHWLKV
D1 PAM confirm = D1 receptor (human) allosteric modulation, confirmed; shares compounds with D1 allo mod; HEK293 D1 CRE-luciferase, dopamine EC30 potentiation; stronger effect = higher value; luminescence at 10 µM; 88% of 2,200 active;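 active = luminescence in either of two replicates above the same-plate mean plus 3 SD of the low-dose dopamine control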
D1 no dopamine = activates D1 CRE-luciferase signal without dopamine present | shares compounds with D1 allo mod | HEK293 D1 CRE-luciferase, luminescence, no dopamine; stronger effect = higher value | luminescence at 10 µM | 0.8% of 1,900 active | AID 646; in the data active = luminescence above about 3900
Isoprot counter = alters isoproterenol CRE-luciferase response in HEK293 cells | shares compounds with D1 allo mod | HEK293 D1 CRE-luciferase, isoproterenol EC30 counter-screen; stronger effect = higher value | luminescence at 10 µM | 63% of 2,200 active | AID 647;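 active = luminescence in either replicate above plate mean of wells with a partly effective reference agonist dose plus 3 SD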;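 also: isoproterenol raises cAMP through native beta-adrenoceptor Gs so signal bypasses D1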
Of the large screens only hits and unclear results are named; the others gave an inactive call (follow-up assays come after a bar, where shown). This is one part of a sample in which hits are shown more often than they occur.

CS(=O)(=O)N(CC(=O)NCc1ccco1)c1ccccc1Br	none (no result: D1 allo mod, hDAT+cocaine)
COc1cc(C(=O)Nc2ccc(-c3nc4ccccc4[nH]3)cc2)cc(OC)c1OC	none (no result: D1 allo mod, hDAT+cocaine)
CCOC(=O)C1CCCN(C(=O)c2cc(Nc3ccc(OC)c(OC)c3)nc3ccccc23)C1 (centres undefined)	D1 allo mod 4 | D1 PAM confirm 12712 | D1 no dopamine inactive | Isoprot counter 4088
Cc1ccc2cccc(OCC(=O)NCc3ccco3)c2n1	none
C=CCNc1ncnc2c1cnn2-c1ccc(C)cc1C	none
CC(C)C[C@H]1C(=O)N2CCC[C@H]2[C@]2(O)O[C@](NC(=O)[C@@H]3C=C4c5cccc6[nH]c(Br)c(c56)C[C@H]4N(C)C3)(C(C)C)C(=O)N12	none (no result: D1 allo mod, hDAT+cocaine)
O=S(=O)(c1cccs1)N1CN(Cc2cccs2)c2nc3ccccc3nc21	D1 allo mod 3.8 | D1 PAM confirm 15624 | D1 no dopamine inactive | Isoprot counter 3880
CCOC(=O)N1CCN(C(=O)CNS(=O)(=O)c2cccs2)CC1	none (no result: BAP1 inh)
Cc1cc(Cl)ccc1NC(=O)c1ccc(N(C)S(=O)(=O)c2ccccc2)cc1	none (no result: D1 allo mod, hDAT+cocaine)
Cn1c(N2CCCC2)nc2c1c(=O)n(Cc1cccc(F)c1)c(=O)n2C	D1 allo mod 4.48 | D1 PAM confirm 11200 | D1 no dopamine inactive | Isoprot counter 3216
COc1ccc(-c2ccc(=O)n(CC(=O)Nc3cccc(O)c3)n2)cc1OC	D1 allo mod 28.7 | D1 PAM confirm inactive | D1 no dopamine inactive | Isoprot counter inactive
CC(=O)c1c(Cl)nc2ccc(Cl)cc2c1-c1ccccc1	none (no result: D1 allo mod, hDAT+cocaine)
CCCOc1ccccc1C1C(C(=O)OC)=C(C)NC2=C1C(=O)CCC2 (centres undefined)	none (no result: D1 allo mod, hDAT+cocaine)
COC(=O)c1ccc(CSc2ncnc3ccccc23)o1	D1 allo mod 4.5 | D1 PAM confirm 9672 | Isoprot counter 3468
COc1ccccc1NC(=O)c1c(NC(=O)C(C)(C)C)sc2c1CCC2	none (no result: D1 allo mod, hDAT+cocaine)
c1ccc(-c2nnc3sc(CN4CCc5ccccc54)cn23)cc1	D1 allo mod 2.6 | D1 PAM confirm 15088 | D1 no dopamine inactive | Isoprot counter inactive
CC(C)Cc1nc(N2CCN(C(=O)c3ccccc3)CC2)c(C#N)c2c1CCC2	none (no result: BAP1 inh, D1 allo mod)
CCC(=O)Nc1nc2c(OC)ccc(OC)c2s1	D1 allo mod 2.94 | D1 PAM confirm 8516 | D1 no dopamine inactive | Isoprot counter inactive
O=c1c(O)c(-c2ccc(O)cc2O)oc2cc(O)cc(O)c12	none (not shown: BAP1 inh, hDAT+cocaine)
CCn1cc(C(=O)NCc2ccc(Cl)cc2)c(=O)c2cc(S(=O)(=O)N3CCOCC3)ccc21	none
O=C(Nc1nc(-c2ccc(F)cc2)cs1)c1ccc(Cc2ccccc2)cc1	none (no result: D1 allo mod, hDAT+cocaine)
CN1CCN(c2nc(-c3ccco3)cc(C(F)(F)F)n2)CC1	none (no result: BAP1 inh, D1 allo mod)
N#Cc1nc(-c2ccccc2F)oc1N1CCCC1	D1 allo mod 6.4 (not shown: BAP1 inh) | D1 PAM confirm 11832 | D1 no dopamine inactive | Isoprot counter 3016
CCC(C)Sc1nc2c(c(=O)[nH]c(=O)n2C)n1CCc1ccccc1 (centres undefined)	D1 allo mod 21 | D1 PAM confirm 20608 | D1 no dopamine inactive | Isoprot counter 6900
CC(=O)Oc1c(Cl)cc(N(C(C)=O)S(=O)(=O)c2ccc(C)cc2)c2ccccc12	none (no result: D1 allo mod, hDAT+cocaine)
Cc1cccc(NC(=O)Nc2cccc(F)c2)n1	none
O=C(OCCN1C(=O)c2ccccc2C1=O)c1cc(S(=O)(=O)N2CCOCC2)ccc1Cl	D1 allo mod 3.39 | D1 PAM confirm 9076 | D1 no dopamine inactive | Isoprot counter 3280
CCc1ccc(-c2cn3c4ccccc4nc3n2CCCCl)cc1	none (no result: D1 allo mod, hDAT+cocaine)
CCn1c(SCC(=O)Nc2nc3ccccc3s2)nnc1-c1ccc(OC)cc1	none
O=c1c2ccccc2nc(SCc2cn3ccsc3n2)n1-c1ccc(F)cc1	D1 allo mod 8.25 | D1 PAM confirm 10696 | D1 no dopamine inactive | Isoprot counter 4168
N#Cc1c(SCC(N)=O)nsc1SCc1ccccc1Cl	D1 allo mod 5.62 | D1 PAM confirm 5884 | Isoprot counter 2992
CCn1c2ccccc2c2nnc(SCC(=O)c3ccccc3)nc21	none (no result: D1 allo mod)
COc1ccc(S(=O)(=O)NCc2ccco2)cc1C(=O)O	none (no result: D1 allo mod, hDAT+cocaine)
CN(C)c1ccc(NS(=O)(=O)c2ccc([N+](=O)[O-])cc2)cc1	none (no result: D1 allo mod, hDAT+cocaine)
CCC(=O)Nc1cccc(NC(=O)c2cc3ccccc3o2)c1	D1 allo mod 5.1 (no result: hDAT+cocaine) | D1 PAM confirm 3904 | D1 no dopamine inactive | Isoprot counter inactive
O=C1c2ccccc2-c2onc3ccc(NCCCn4ccnc4)c1c23	D1 allo mod 3.91 | D1 PAM confirm 11264 | D1 no dopamine inactive | Isoprot counter inactive
COc1cccc(OCCSc2nnc3sc4ccccc4n23)c1	none
O=C(Nc1ccc(-c2csc(-c3ccccc3)n2)cc1)c1ccc(Br)cc1	none (no result: D1 allo mod, hDAT+cocaine)
COc1ccc(CNC(=O)c2c(O)c3cccc4c3n(c2=O)CCC4)cc1	none
Cc1ccc2nc(Nc3ccccc3)c(/C=N/O)c(=O)n2c1	D1 allo mod 10.3 | D1 PAM confirm 17088 | D1 no dopamine inactive | Isoprot counter 3560
COc1ccc(-n2c(SCC#N)nnc2-c2ccc(NS(=O)(=O)c3ccc(C)cc3)cc2)cc1	D1 allo mod 9.9 | D1 PAM confirm 21068 | D1 no dopamine inactive | Isoprot counter 5284
CCC(=O)N1CCc2cc(OC)c(OC)cc2C1COc1ccc(C(=O)OC)cc1 (centres undefined)	D1 allo mod 15 | D1 PAM confirm 20996 | D1 no dopamine inactive | Isoprot counter 9380
COc1ccc(-c2nnc3sc(-c4cccs4)nn23)cc1OC	D1 allo mod 4.95 | D1 PAM confirm 12160 | Isoprot counter 3740
Cc1ccc(NC(=O)N(C2=NCC(C)S2)c2ccccc2)cc1 (centres undefined)	none
Cc1cccc(Nc2nc(N)nc(CN3CCC(C)CC3)n2)c1C	none
CCCn1c(N2CCN(CC(=O)c3c[nH]c4ccccc34)CC2)nc2c1c(=O)[nH]c(=O)n2C	none
CCCC(=O)Nc1nc2c(OC)ccc(OC)c2s1	none
Cc1cc(C)nc(SCC(=O)N2c3ccccc3Sc3ccc(C(F)(F)F)cc32)n1	none (no result: D1 allo mod, hDAT+cocaine)
Cc1cccc(C(=O)Nc2nnc(CCc3ccccc3)s2)c1	none (no result: D1 allo mod, hDAT+cocaine)
Cn1c(=O)n(Cc2ccccc2)c(=O)c2c1nc1n2CCCN1Cc1ccccc1	none
O=C(Nc1sc2c(c1C(=O)N1CCCCC1)CCCC2)c1ccccc1	none (no result: D1 allo mod, hDAT+cocaine)
FC(F)(F)C(F)(F)C(F)(F)c1nnc2ccc(N3CCOCC3)nn12	D1 allo mod 11 | D1 PAM confirm 18088 | D1 no dopamine inactive | Isoprot counter 3420
CN(C)c1ccc(NC(=O)CN2CCN(S(=O)(=O)c3cc(Cl)ccc3Cl)CC2)cc1	none
Cn1c(N2CCCC2)nc2c1c(=O)n(Cc1ccc(Cl)cc1)c(=O)n2C	D1 allo mod 8.97 | D1 PAM confirm 17964 | D1 no dopamine inactive | Isoprot counter 5520
COc1ccc(C2C(C(=O)OC3CCCC3)=C(C)NC3=C2C(=O)CC(C)(C)C3)cc1OC (centres undefined)	none (no result: D1 allo mod, hDAT+cocaine)
